KKLEB tox = reduces viability of KKLEB cystic fibrosis airway cells; 360,000 tested, 0.36% active; KKLEB CF airway cells viability, ATPlite luminescence, overnight; hits give low values; cells stimulated with P. aeruginosa culture filtrate; AID 602141; activity change (cytotoxicity), % at 5 µM;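 active means corrected activity change at or below -50% at 5 µM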
TWEAK Fn14 block = TWEAK-Fn14 signaling inhibition | TWEAK-stimulated Fn14 reporter cells, luciferase luminescence, 8 h | inhibition, % at 10 µM | 360,000 tested, 2% active | AID 1159606; in the data active means inhibition above about 50%
EWS-Fli block = inhibitors of EWS/Fli oncoprotein transcriptional activity. A673 NR0B1-luciferase reporter, viability-normalised. inhibition, % at 12.6 µM. 350,000 tested, 0.67% active;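 active means mean inhibition of at least 50% after viability correction, with every replicate also passing that limit; inconclusive means mean reaches 50% but only one of two replicates passes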;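 further: firefly luciferase signal divided by Alamar Blue viability fluorescence both relative to DMSO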
LGR2 antag = blocks bursicon-induced cAMP signaling via Drosophila LGR2; HEK293 LGR2, CRE-luciferase, bursicon-stimulated, 4 h; inhibition, % at 9.99 µM; 380,000 tested, 0.35% active;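 active means drop in luminescence signal, shown as inhibition above about 50% in the replicate tests, limit read from the data, passing the limit was not always enough; inconclusive means probably only some replicates passing the limit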;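 further: agonist challenge used bursicon conditioned medium at about half maximal strength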
TROY NFkB inh = inhibitors of TROY-dependent NF-kB signaling; Q293 LMP1-TROYcd NF-kB luciferase reporter, 4 h; inhibition, % at 10 µM; 360,000 tested, 0.98% active; AID 1347056;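 active means compounds whose plate-normalised and pattern-corrected inhibition of the luciferase reporter signal at the single screening dose is 50% or more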
CF NFkB block = blocks PAF-induced NF-kB reporter in cystic fibrosis cells; KKLEB NF-kB-GFP reporter, GFP fluorescence overnight; inhibition, % at 5 µM; 360,000 tested, 0.86% active;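 active means at least 50% inhibition at 5 µM, scaled per plate between neutral and stimulator controls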;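 further: PAF is a Pseudomonas aeruginosa culture filtrate used as stimulus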
Hits are given with their value; n = inactive; u = inconclusive; x = no result shown. Only some compounds are listed: those with a hit (about 2.6% of all), similar ones and a draw of the others.

SMILES | KKLEB tox | TWEAK Fn14 block | EWS-Fli block | LGR2 antag | TROY NFkB inh | CF NFkB block
Cc1ccc(S(=O)(=O)N(CC(=O)N=Nc2c(O)[nH]c3ccccc23)c2cccc(C)c2)cc1 | n | 52 | x | n | n | n
CC(=O)OCC(=O)C1(O)CCC2C3CC(F)C4=CC(=O)CCC4(C)C3C(=O)CC21C (stereo not given) | n | n | n | n | n | n
Cc1cc2c(cc1C)CSC(c1ccc3ccccc3c1O)SC2 | n | n | x | x | n | n
C[C@@H]1CN([C@H](C)CO)S(=O)(=O)c2ccc(-c3ccncc3)cc2O[C@H]1CN(C)C(=O)CN(C)C | x | x | n | n | x | x
C[C@@H]1CN([C@H](C)CO)C(=O)c2cc(-c3cccnc3)cnc2O[C@H]1CN(C)Cc1ccc(-c2ccccc2)cc1 | x | x | 57 | n | x | x
COc1ccc(S(=O)(=O)Nc2ccc3c(c2)C(=O)N([C@H](C)CO)C[C@H](C)[C@@H](CN(C)C(=O)C2CCCCC2)OCCCC[C@H](C)O3)cc1 | x | x | n | n | x | x
O=C(CCl)Nc1cccc(-c2cnc3ccccc3n2)c1 | -64 | 85 | x | x | n | 88
COc1cc(NC(=O)c2nccnc2N)cc(C(=O)Nc2cccc(C(F)(F)F)c2)c1 | n | n | n | n | n | n
Cc1nn(C2CCS(=O)(=O)C2)c(Cl)c1/C=C/C(=O)OCC(=O)c1cc(C)n(-c2ccc(F)cc2)c1C (stereo not given) | n | 58.7 | n | n | n | n
COC(=O)c1ccc(NC(=O)c2cccc(N3C(=O)C4C5C=CC(C6CC56)C4C3=O)c2)cc1 (stereo not given) | n | 85.3 | x | n | 54.6 | n
CC1CC2C(C(O)CC3(C)C2CCC3(O)C(=O)CO)C2(C)C=CC(=O)C=C12 (stereo not given) | n | n | n | n | n | 76.0
COc1ccccc1CNC(=O)C[C@H]1C=C[C@H](NC(=O)CC2CC2)[C@H](CO)O1 | x | x | n | n | x | x
O=C(CCN1C(=O)c2ccccc2C1=O)Nc1ccc(-c2nc3ccccc3o2)cc1 | n | n | x | x | n | n
CCCc1ccc(-c2ccc(C(=O)O)cc2)nc1 | n | 78 | x | n | n | n
CCC(NC(=O)Nc1nnc(C(F)(F)F)s1)(C(F)(F)F)C(F)(F)F | -51.1 | n | x | x | 63.7 | 58.2
N#Cc1c(NC(=O)/C=C/c2ccco2)sc2c1CCCC2 | -52 | n | n | n | n | 62
CNC(=O)CC1C(=O)N(c2ccc(OC)cc2)C(=S)N1NC(=O)c1cccc(F)c1 (stereo not given) | n | n | n | n | 84 | n
COc1ccc(-c2oc3ccc(N4CCOCC4)cc3c2C#CCO)cc1 | n | 97 | n | n | 54 | n
COc1cccc(S(=O)(=O)N[C@@H]2C=C[C@H](CC(=O)NCc3ccncc3)O[C@@H]2CO)c1 | x | x | n | n | x | x
CCNS(=O)(=O)c1ccc(NC(=O)Cn2nc(C(F)(F)F)cc2C)cc1 | n | 87 | x | x | x | n
COc1ccc(CCN(C)c2ccc(S(=O)(=O)N3CCCC3)cn2)cc1OC | n | n | n | n | n | n
COc1ccccc1S(=O)(=O)N(C)C[C@@H]1Oc2cc(/C=C/c3ccccc3)ccc2S(=O)(=O)N([C@H](C)CO)C[C@H]1C | x | x | n | n | x | x
CC[C@@]1(c2ccccc2OC)C(=O)N(C(=O)OC)N1C(=O)OC | n | n | x | x | n | n
C[C@@H](O)C#Cc1ccc([C@H]2[C@H](CO)N3CCCCN(C(=O)c4ccncc4)C[C@@H]23)cc1 | x | x | n | n | x | x
C[C@@H]1CN([C@H](C)CO)C(=O)c2cccc(NS(=O)(=O)c3cn(C)cn3)c2O[C@@H]1CN(C)S(=O)(=O)c1cccs1 | x | x | n | n | x | x
SMILES | KKLEB tox | TWEAK Fn14 block | EWS-Fli block | LGR2 antag | TROY NFkB inh | CF NFkB block
Cc1noc(C)c1S(=O)(=O)Nc1cccc2c1O[C@@H](CN(C)S(=O)(=O)c1ccc(Cl)cc1)[C@@H](C)CN([C@H](C)CO)C2=O | x | x | n | n | x | x
N#CC(C#N)=NNc1ccc(S(=O)(=O)N2CCCC2)cc1 | n | 51 | x | n | 55 | n
CC(C)c1ccc(CC(=O)N2CCC2(C)C(=O)Nc2ccc3c(c2)OCCO3)cc1 (stereo not given) | n | 51.2 | n | n | n | n
CCC(=O)N1C[C@@H](O)COC[C@H]2O[C@H](CC(=O)NCc3ccccc3Cl)CC[C@@H]21 | x | x | x | n | x | x
C[C@@H]1O[C@@H](OC[C@@H]2O[C@H](Oc3c(-c4ccc(O)cc4)oc4cc(O)cc(O)c4c3=O)[C@@H](O)[C@H](O)[C@H]2O)[C@H](O)[C@H](O)[C@H]1O | n | n | n | n | n | n
CCCCOC(=O)NC1CCc2cc(OC)c(OC)c(OC)c2-c2ccc(SC)c(=O)cc21 (stereo not given) | n | n | 55 | n | n | n

Compound activity (PubChem)
